From PubChem BioAssay
A selection: hits, their analogues and other compounds. The true share with any hit is near 11%.
IMPase Li cell: IMPase inhibition in cells with lithium potentiation. CHO-M1 cells, IP1 TR-FRET (IP-One), carbachol + lithium. Potency, µM (highest dose often 59.4 µM), inactives show at the top dose activity, negative = IMPase inhibition, actives largely listed as inhibitors. 210,000 compounds, 0.35% hits. AID 1457;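 note: IP1 builds up when IMPase is blocked and the TR-FRET signal falls; potency is the fitted concentration of half-maximal effect; plate controls were basal vehicle for no effect and high inhibitor control for full effect; nearly all actives have a fitted effect of over 50% in size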
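Steps: plate 2000 CHO-M1 cells per well and culture 16–30 h; add compound and lithium; incubate 30 min, 37C; add d2-IP1 tracer and Eu cryptate anti-IP1 antibody in lysis buffer; read after 10 min at room temperature.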
IMPase inh: membrane-permeable compound that blocks inositol monophosphatase; inhibition (IP1 accumulation), % at 46.1 µM; P97697; CHO-M1 cells, IP1 accumulation, HTRF TR-FRET ratio; 120,000 tested, under 10 active; active = well fitted curve in the direction sought with a large enough effect in the signal ratio, not every such curve was filed as active; inconclusive = small, poorly fitted or top-dose-only effect, or a change in a side signal; inactive = no such curve, though single readings can be large or run the other way; the % refers to the signal ratio;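 note: cells stimulated with carbachol in lithium chloride buffer; plate controls were DMSO basal wells for no effect and reference inhibitor wells for full effect; higher means more IMPase inhibition seen as more IP1 and lower FRET ratio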
Target sequence (P97697 whole entry, looked up): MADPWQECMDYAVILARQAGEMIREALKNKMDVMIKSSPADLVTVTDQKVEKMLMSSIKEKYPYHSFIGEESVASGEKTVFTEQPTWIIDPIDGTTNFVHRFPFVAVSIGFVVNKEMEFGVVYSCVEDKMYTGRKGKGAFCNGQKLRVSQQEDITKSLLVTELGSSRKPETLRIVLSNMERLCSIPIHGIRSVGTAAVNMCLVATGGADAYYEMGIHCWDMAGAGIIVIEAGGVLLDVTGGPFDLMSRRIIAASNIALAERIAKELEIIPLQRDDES
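In this qHTS, compounds (final up to 46 uM) act on CHO-M1 cells that are then activated through the M1 receptor with carbachol, in pH 7.4 buffer containing 50 mM LiCl, for 30 min. IP1 accumulation is quantified by the IP-One immunoassay.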
PNC assembly inh: blocks assembly of the perinucleolar compartment; PC3M PTB-GFP, PNC prevalence imaging, 16 h; hits give low values; activity change (PNC), negative = inhibition, % at 10 µM; 140,000 compounds, 3.1% hits; AID 2417;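 active = readout at or below -70, meaning at least 70% loss of cells showing the perinucleolar compartment, a nuclear body marking cancer cells; inconclusive = readout between -30 and a set limit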;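 note: plate controls were DMSO wells for no effect and camptothecin positive control wells for full effect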
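Compounds are pinned in duplicate onto adhered PC3M cells stably expressing GFP-tagged PTB and incubated 16 h at 37 C. Cells are then fixed, nuclei stained with Hoechst, and PNC-positive cells counted.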
12-hLO inh: inhibitors of human 12-lipoxygenase (ALOX12) | P18054 | purified 12-hLO, xylenol orange hydroperoxide absorbance | Potency, µM (doses to about 57.1 µM), without a hit: at the highest dose activity change, negative = inhibition, usual class: inhibitors | 150,000 compounds, 0.12% hits | AID 1452; note: potency is the fitted concentration of half-maximal effect; nearly all actives have a fitted effect of over 55% in size
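Hydroperoxide formation by human 12-lipoxygenase from 40 uM arachidonic acid was followed colorimetrically via ferric-xylenol orange complex, using the 573/405 nm absorbance ratio. Enzyme concentration was 150 nM, with 30 min reaction at room temperature.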
HPGD block: inhibitors of human 15-hydroxyprostaglandin dehydrogenase (HPGD); P15428; purified HPGD, NADH fluorescence kinetic, PGE2 substrate; Potency, µM, for inactives: at the highest dose activity change, negative = inhibition, actives largely listed as inhibitors; 150,000 compounds, 4.3% hits; AID 894; active = well fitted inhibition curve with a large enough effect, not every such curve was filed as active; inconclusive = small, poorly fitted or top-dose-only effect, or another doubt; inactive = no such curve, though single readings can be large or run the other way; note: potency is the fitted concentration of half-maximal effect
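20 nM HPGD preincubated 15 min at room temperature with compound in 50 mM Tris-HCl pH 8, 0.01% Tween 20. Started with 1 mM NAD+ and 30 uM prostaglandin E2; NADH fluorescence (360/450 nm) read 5 times over 30-s intervals, last minus first.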
ALDH1A1 block: blocks purified human ALDH1A1 activity; P00352; Purified ALDH1A1, NADH fluorescence, propionaldehyde substrate; Potency, µM (titrated, usually from 75.3 µM), for inactives: at the top dose activity, negative = inhibition, most hits filed as inhibitors; 220,000 compounds, 7.3% hits; active = well fitted inhibition curve with a large enough effect, not every such curve was filed as active; inconclusive = small, poorly fitted or top-dose-only effect, or another doubt; inactive = no such curve, though single readings can be large or run the other way;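 note: potency is the fitted concentration of half-maximal effect; plate controls were no enzyme wells and a reference inhibitor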
Target sequence (P00352 whole entry, looked up): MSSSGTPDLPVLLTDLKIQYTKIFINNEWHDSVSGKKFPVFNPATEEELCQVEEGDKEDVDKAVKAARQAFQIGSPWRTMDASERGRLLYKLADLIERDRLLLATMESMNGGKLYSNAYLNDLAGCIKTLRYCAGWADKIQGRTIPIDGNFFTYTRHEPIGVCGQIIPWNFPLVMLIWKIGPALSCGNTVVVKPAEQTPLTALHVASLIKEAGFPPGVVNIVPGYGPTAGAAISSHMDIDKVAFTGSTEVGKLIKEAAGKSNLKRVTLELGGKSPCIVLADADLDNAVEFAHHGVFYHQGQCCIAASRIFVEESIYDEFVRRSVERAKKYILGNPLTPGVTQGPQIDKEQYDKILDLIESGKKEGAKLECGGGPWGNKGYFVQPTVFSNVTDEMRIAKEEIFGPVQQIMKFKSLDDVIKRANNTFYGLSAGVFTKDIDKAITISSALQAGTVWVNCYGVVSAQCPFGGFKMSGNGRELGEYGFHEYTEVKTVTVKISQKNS
* = called active by the depositor; ? = inconclusive; nt = no result shown; [ ] = another dose, or the depositor's remark. Unless noted, calls come from the whole dose curve; as a rule, active = well fitted curve in the direction sought with a large enough effect; inconclusive = small, poorly fitted or top-dose-only effect, or another doubt; inactive = no such curve, though single readings can be large; an effect the other way counts as inactive or inconclusive. Unless noted, % is set by controls: 0 for no effect and ±100 for the full control effect.

SMILES	IMPase Li cell	IMPase inh	PNC assembly inh	12-hLO inh	HPGD block	ALDH1A1 block
CC(=O)[C@@]1(O)CC[C@H]2[C@H]3C[C@@H](C)C4=CC(=O)C=C[C@]4(C)[C@@]3(F)[C@@H](O)C[C@]21C	-1%	-4[20.6 µM]	nt	1%[25.6 µM]	-2%	-6%[20.9 µM]
Cn1c(SCC(=O)c2ccc(-c3ccccc3)cc2)nnc1-c1ccco1	-10%[38.3 µM]	-1	?	3%	-22%	10µM*
CCOC(=O)c1sc(SCC(=O)Nc2ccc(N(C)C)cc2)nc1N	24%[38.3 µM]	11	?	-1%	-6%	22µM*
C=C(C)CN(CC)C(=O)CSc1nc2ncc(Cl)cc2[nH]1	-4%[38.3 µM]	-6	-28	-4%	14µM*	25µM*
c1ccc(CSc2ncn(-c3ccccc3)n2)cc1	7%[38.3 µM]	0	6	1%	18µM*	2%
Cc1ccc(-c2nnc(SCC(=O)N3c4ccccc4NC(=O)C3(C)C)n2N)cc1	36%[38.3 µM]	-2	26	-1%	-9%	-10%
CC=O	9%	nt	nt	-2%	-3%	5%
CC1=CC(C)(C)Nc2ccc(OC(=O)CN3C(=O)c4cccc5cccc(c45)C3=O)cc21	32%[38.3 µM]	8	40	-7%	-21%	11µM*
CCOC(=O)c1c(C)[nH]c(C2=NNC(=NC3CC3)SC2)c1C	17%	nt	nt	nt	nt	18µM*
COc1ccc(-c2nc3ccccc3s2)cc1O	-7%[38.3 µM]	-8	-90*	-14%	?	?
COc1ccc(NC(=O)c2ccccc2-c2ccccc2)cc1	10%	nt	nt	nt	nt	-2%
CN(C)S(=O)(=O)c1cccc(C(=O)NCc2ccco2)c1	4%[38.3 µM]	-1	-20	0%	-1%	?
Cc1c2c(n3c(nc4ccccc43)c1C#N)N(CCN(C)C)CC2	28%	nt	nt	nt	nt	?
CN(CC(=O)N1CCCCC1)S(=O)(=O)c1cccc2cccnc12	-3%[38.3 µM]	3	13	-3%	16µM*	?
CCCC1CCC(=NNS(=O)(=O)c2ccc(C)c([N+](=O)[O-])c2)CC1 (stereo unspecified)	0%	-10	?	-4%	-3%	?
COc1cccc(C(=O)NC(=S)Nc2ccc3oc(=O)ccc3c2)c1	nt	-21	85	0%	nt	1.4µM*
CC(=O)N1N=C2c3ccccc3CCC2C1c1ccc(F)cc1 (stereo unspecified)	nt	nt	nt	nt	nt	-8%
CCOC(=O)C(C(=O)OCC)C1CS(=O)(=O)CC1C(C(=O)OCC)C(=O)OCC (stereo unspecified)	3%	4	9	-1%	6%	-6%
CCc1ccc(NC(=O)CSc2nc3ccccc3c(=O)n2CCCN2CCC(C)CC2)cc1	16%	nt	nt	nt	nt	-6%
CCCCNC(=O)c1ccc2nc(-c3ccco3)c(-c3ccco3)nc2c1	15%	4	?	-6%	25µM*	5µM*
CCc1cc2c(nc1CC)CCN(CC/C(C)=N/O[C@@H](C)c1cn([C@H](CO)Cc3ccccc3)nn1)C2	nt	nt	nt	nt	nt	-1%[13.5 µM]
NC(=S)NCCC[C@@H](N)C(=O)O	nt	9	nt	-5%	nt	nt
O=C(Nc1ccccc1)C1CCCN(S(=O)(=O)c2ccc(-n3cnnn3)cc2)C1 (stereo unspecified)	13%[38.3 µM]	-2	-21	4%	-9%	?
Cc1noc(C)c1-c1ccc2ncnc(N(C)Cc3ccco3)c2c1	-8%	nt	nt	2%	13µM*	5%
O=C(Nc1nc2c(s1)CCc1ccccc1-2)c1cccs1	23%[38.3 µM]	2	-19	-17%	-13%	-3%
SMILES	IMPase Li cell	IMPase inh	PNC assembly inh	12-hLO inh	HPGD block	ALDH1A1 block
CCc1cccc(CC)c1NC(=O)CO/N=C(\C)c1cccs1	-2%	10	-1	-2%	0.63µM*	-4%
COc1ccc(O)c(C(=O)c2cc(C#N)c(=O)n(CC3CCCO3)c2)c1 (stereo unspecified)	10%[38.3 µM]	2	-4	-9%	-28%	25µM*
Cc1ccc2oc3c(c(=O)c2c1)C(c1cccc(O)c1)N(Cc1ccccc1Cl)C3=O (stereo unspecified)	nt	-8	nt	nt	nt	nt
CCNc1c(C(=O)O)ccc2c1C(=O)c1ccccc1C2=O	48%	11	-85*	1%	-12%	1%
Cc1nn(CC(=O)Nc2cccnc2)c(=O)c2ccccc12	6%	nt	nt	nt	nt	5%
COc1ccc(C(=O)c2ccc(N(C)C)cc2)c2ccccc12	5%	-6	-97*	-1%	-5%	-9%
C=CCn1c(C)c(C(C)=O)c(SC)nc1=S	4%[38.3 µM]	1	-84*	0%	-11%	-1%
Cn1c(N)c(C(=O)NCc2ccccc2)sc1=S	14%[38.3 µM]	6	-6	-3%	?	20µM*
CCn1c(SCC(=O)NCc2ccco2)nnc1-c1c[nH]c2ccccc12	26%[38.3 µM]	6	13	10%	-18%	-8%
CCc1c(C)sc(NC(=O)c2cc(C(C)C)on2)c1C#N	0%	nt	nt	nt	nt	18µM*
COc1cccc(Nc2ncc3nc(-c4ccc(Cl)cc4)c(=O)n(C4CC4)c3n2)c1	-6%	nt	nt	nt	nt	?
Cc1ccc(S(=O)(=O)N[C@@H](CCc2ccccc2)CC(=O)C(C)(C)C)cc1	nt	nt	nt	nt	nt	-17%[13.5 µM]
COc1ccc(-c2nnc(Nc3ccc(OC)c(C(N)=O)c3)c3ccccc23)cc1	nt	-12	nt	nt	nt	nt
CCCCN(CC)CCNC(=O)Cn1cnc2sc(C)c(S(=O)(=O)N3CCOCC3)c2c1=O	2%	-2	-100*	-3%	-10%	-8%
CC(C)CC(=O)NC(NC(=S)Nc1sc2c(c1C#N)CCCC2)C(Cl)(Cl)Cl (stereo unspecified)	18%[38.3 µM]	3	75	?	14µM*	3.5µM*
CCCNC(=O)c1ccc(N(Cc2ccccc2)S(C)(=O)=O)cc1	2%[38.3 µM]	-2	-112*	2%	-12%	11%
Nc1nc(Nc2ccccc2)nc2c1ncn2[C@@H]1O[C@@H](CO)[C@H](O)[C@@H]1O	nt	2	nt	-2%	nt	nt
O=C(CCCCCNC(=O)c1ccccc1Cl)N/N=C/c1ccco1	3%	nt	nt	nt	nt	-5%
CCCC(=O)Nc1nc2c(ncn2[C@@H]2O[C@H]3COP(=O)(O)O[C@@H]3[C@@H]2OC(=O)CCC)c(=O)[nH]1	3%	nt	nt	nt	nt	?
CC=CC1=C(C(=O)O)N2C(=O)[C@H](NC(=O)[C@H](N)c3ccc(O)cc3)[C@@H]2SC1	13%	nt	nt	-2%[0.00818 µM]	-20%	?
CCCC1O[C@@H]2C[C@H]3[C@@H]4CCC5=CC(=O)C=C[C@]5(C)C4[C@@H](O)C[C@]3(C)[C@]2(C(=O)CO)O1 (stereo partly specified)	-12%	nt	nt	nt	-14%	6%
COc1ccc2c(c1)C(=O)[C@@H](O)[C@H](c1ccc(OC)c(Br)c1)O2	10%	nt	-115*	-2%	?	13%
CCC/C=C(\CCC)C(NP(=O)(c1ccccc1)c1ccccc1)c1ccc(C(F)(F)F)cc1 (stereo unspecified)	15%	nt	nt	-10%	-27%	-9%
CN(C)c1ncc2nc(-c3ccccc3)c(=O)n(C[C@H]3CCCO3)c2n1	0%	nt	nt	nt	nt	?
NCS(=O)(=O)O	-6%	nt	nt	-5%[11.4 µM]	-8%	1%[13.5 µM]
